The source of these data is PubChem BioAssay AID1347418 (Sanford-Burnham Center for Chemical Genomics, 2020).

The campaign covered roughly 1,300 compounds. About 750 (58%) were called active. This is one part of the list.

Sequence of Sulfhydryl oxidase 1 (Homo sapiens) (O00391 whole entry, looked up): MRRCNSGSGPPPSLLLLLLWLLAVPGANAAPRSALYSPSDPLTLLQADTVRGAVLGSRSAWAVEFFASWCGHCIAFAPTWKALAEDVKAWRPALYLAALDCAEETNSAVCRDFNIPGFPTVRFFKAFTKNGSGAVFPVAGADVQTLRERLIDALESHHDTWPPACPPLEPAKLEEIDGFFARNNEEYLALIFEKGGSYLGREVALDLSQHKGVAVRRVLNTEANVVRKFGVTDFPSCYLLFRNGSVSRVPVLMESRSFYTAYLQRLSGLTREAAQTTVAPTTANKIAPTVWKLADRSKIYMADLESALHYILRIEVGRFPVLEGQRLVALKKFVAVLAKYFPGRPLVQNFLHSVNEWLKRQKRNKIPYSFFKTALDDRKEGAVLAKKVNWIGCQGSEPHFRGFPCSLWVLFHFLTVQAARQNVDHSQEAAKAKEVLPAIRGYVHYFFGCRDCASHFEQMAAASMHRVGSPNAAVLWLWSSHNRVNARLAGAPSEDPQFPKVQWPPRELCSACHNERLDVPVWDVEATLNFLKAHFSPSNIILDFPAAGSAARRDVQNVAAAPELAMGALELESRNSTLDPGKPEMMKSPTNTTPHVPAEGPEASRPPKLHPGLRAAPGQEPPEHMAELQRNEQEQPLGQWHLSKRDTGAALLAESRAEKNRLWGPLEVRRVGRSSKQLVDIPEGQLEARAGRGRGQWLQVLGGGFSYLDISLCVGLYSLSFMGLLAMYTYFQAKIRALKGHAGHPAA

The experiment has as its target Sulfhydryl oxidase 1 (Homo sapiens) (UniProt O00391). The experiment in a line: QSOX1 enzyme inhibitors, primary screen, biochemical, ROS-Glo H2O2 luminescence, HTS (AID 1347418). The note with it: recombinant QSOX1, ROS-Glo H2O2 luminescence, at 12.5 µM, active compounds read high; active = any value above zero unless noted.
As a reminder, the inhibition is the relative decrease from the control value, in per cent. As to `C=CCN(C1=NCCN1)c1c(Cl)cccc1Cl`, the inhibition was -6.5% (inactive).

Take `S=C(NC1CCCCC1)N1CCC(c2cnc[nH]2)CC1`: the inhibition was -1.7% (inactive).

On to `NC(N)=Nc1ccc2[nH]c3c(c2c1)C[C@@]1(O)[C@H]2Cc4ccc(O)c5c4[C@@]1(CCN2CC1CC1)[C@H]3O5`, for which the inhibition is 7.1% [setting not given] (active). The figure for `CCN(CCCl)Cc1ccccc1Br` is 1.5% (active); for `CCCN(CCC)C1CCc2cccc(O)c2C1` (stereo not given) it is -7.7% (inactive). With `C=CCN1CCc2cccc3c2[C@H]1Cc1ccc(O)c(O)c1-3` the figure was 23.6% (active); with `CC(N)c1cccc(Cl)c1Cl` (stereo not given), 6.2% (active); with `CCC1(c2ccc(N)cc2)CCC(=O)NC1=O` (stereo not given), -0.8% [setting not given] (inactive). The figure for `CN1CC[C@@]2(C)c3cc(OC(=O)Nc4ccccc4)ccc3N(C)[C@@H]12` is 8.3% (active); for `C[C@]12N[C@H](Cc3ccccc31)c1ccccc12` it is 2.8% [setting not given] (active); for `O=[N+]([O-])/C=C/c1ccc2c(c1)OCO2` it is -5.8% (inactive). For the compound `C[C@@H]1O[C@@H](O[C@H]2C[C@@H](O)[C@]3(CO)[C@@H]4C(CC[C@]3(O)C2)[C@@]2(O)CC[C@H](C3COC(=O)C3)[C@@]2(C)C[C@H]4O)[C@H](O)[C@H](O)[C@H]1O` (stereo not given in full), the inhibition is -6.9% (inactive). The figure for `CC(Cc1ccc(OCC(=O)O)cc1)NCC(O)c1cccc(Cl)c1` (stereo not given) is -3.3% (inactive).

In the case of `CC(C)NP(=O)(NC(C)C)OP(=O)(NC(C)C)NC(C)C`, the inhibition is 10.1% (active).

Turning to `Clc1cc(I)cc(Cl)c1NC1=NCCN1`, the inhibition was -4.1% (inactive).

As to `NC(CP(=O)(O)O)C(=O)O` (stereo not given), the inhibition was 2.8% (active). With `NC(CCP(=O)(O)O)C(=O)O` (stereo not given) the figure was 2.8% (active); with `COc1ccc2c(c1O)-c1cccc3c1[C@@H](C2)N(C)CC3`, 3.5% (active). The figure for `c1ccc(C2CC2)c(OCC2=NCCN2)c1` is -2% (inactive); for `O=C(Cc1ccc(Cl)c(Cl)c1)N1CCCCC1CN1CCCC1` (stereo not given) it is -1.7% (inactive); for `c1ccc2cc(CC3=NCCN3)ccc2c1` it is -1.3% [setting not given] (inactive). The figure for `CCCn1c(C)c(C(=O)c2ccc3ccccc3c2)c2ccccc21` is 3.4% [setting not given] (active); for `CC(C)(O)[C@@H]1[C@H]2OC(=O)[C@@H]1[C@]1(O)C[C@H]3O[C@]34C(=O)O[C@H]2[C@]14C` (tested in a mixture with another compound) it is -1.5% (inactive); for `C[C@@H]1O[C@@H](O[C@H]2C[C@@H](O)[C@]3(CO)[C@H]4[C@H](O)C[C@]5(C)[C@@H](C6=CC(=O)OC6)CC[C@]5(O)[C@@H]4CC[C@]3(O)C2)[C@H](O)[C@H](O)[C@H]1O` it is 1.8% [setting not given] (active). `c1ccc2c(c1)OCC(C1=NCCN1)O2` (stereo not given): the inhibition is -2.6% (inactive).
